Data reported in PubChem BioAssay AID2284162 (EPA ToxCast).
Calls of active or inactive are those of the source. How the source made its calls: active means hit-call score of the fitted dose curve at least 0.9, where 1 is the maximum; inactive means score below 0.9.

target: human Histamine Receptor H1, HRH1 (gene 3269) (UniProt P35367); assay: ERF_FR_GPCR_hHRH1: Eurofins (ERF) G Protein-Coupled Receptor (GPCR) Radioligand Binding LeadHunter Assay for human Histamine Receptor H1 Antagonism, conducted at France lab site
Sequence (P35367 whole entry, looked up): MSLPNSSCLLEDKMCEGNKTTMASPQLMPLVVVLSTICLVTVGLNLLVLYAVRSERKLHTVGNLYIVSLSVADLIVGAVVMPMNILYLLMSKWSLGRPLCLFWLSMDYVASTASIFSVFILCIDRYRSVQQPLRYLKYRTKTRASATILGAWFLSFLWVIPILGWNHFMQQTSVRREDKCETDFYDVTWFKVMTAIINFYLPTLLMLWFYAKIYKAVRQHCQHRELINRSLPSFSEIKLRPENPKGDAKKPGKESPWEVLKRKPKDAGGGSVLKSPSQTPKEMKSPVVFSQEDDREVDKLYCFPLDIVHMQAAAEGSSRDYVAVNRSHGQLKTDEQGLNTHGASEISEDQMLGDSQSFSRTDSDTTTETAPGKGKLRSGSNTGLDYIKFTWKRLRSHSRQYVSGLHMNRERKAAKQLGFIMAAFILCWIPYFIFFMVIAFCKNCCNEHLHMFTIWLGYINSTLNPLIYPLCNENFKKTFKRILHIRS
Procedure: ERF_FR_GPCR_hHRH1 is a biochemical, single-readout assay that uses extracted gene-proteins in a cell-free assay. Measurements were taken 1 hour after chemical dosing in a 96-well plate. See H1 Human Histamine GPCR Binding (Antagonist Radioligand) Assay, Cerep.ERF_FR_GPCR_hHRH1 is an assay component calculated from the ERF_FR_GPCR_hHRH1 assay. It is designed to measure radioligand binding using a type of binding reporter as detected by scintillation counting with radiometry technology.Data from the assay component ERF_FR_GPCR_hHRH1 was analyzed at the assay endpoint, ERF_FR_GPCR_hHRH1, in the positive analysis fitting direction relative to DMSO as the negative control and baseline of activity. Using a type of binding reporter, loss-of-signal activity can be used to understand changes in binding as they relate to gene HRH1. To generalize the intended target to other relatable targets, this assay endpoint is annotated to the gpcr intended target family, where the subfamily is histamine.
Human cells are incubated for 60 minutes at room temprature with [3H]pyrilamine ligand (1 nM) and Pyrilamine as control inhibitor. Test Sample Requirements: Minimum for 1) Screen: 60 ul of 10 mM stock -OR- 1 mg (pre-weighed) for 10 uM final testing. 2) Dose Response: 90 ul of 10 mM stock -OR- 1 mg (pre-weighed) for a top concentration at 10 uM.

Row | Compound | AC50
1 | O=C(/C=C/c1ccc(O)cc1)CC(=O)/C=C/c1ccc(O)cc1 | 1460 nM (active)
